# ± gives the standard deviation.
# How the values were obtained:
# Details in all cases: modulator concentration 10 µM
# [1] = tested on: RAW-Dual (murine macrophage reporter line); test: NF-kB reporter (SEAP) activity fold change vs agonist alone; higher = enhanced NF-kB activity
# How it was run: (§1)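 In 384-well plates holding 50 000 RAW-Dual murine macrophage reporter cells per well, compound at 10 μM final was pre-incubated for 1 hour at 37 °C, after which a PRR agonist was added overnight. Supernatant SEAP read with QUANTI-Blue at 620 nm absorbance reported NF-κB, and Lucia luciferase read with QUANTI-Luc luminescence reported IRF. Fold change values come from dividing each reporter signal by the mean of agonist-only control wells on the same plate, averaged over replicate plates with propagated errors.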
# [2] = tested on: RAW-Dual (murine macrophage reporter line); test: IRF reporter (Lucia luciferase) activity fold change vs agonist alone; higher = enhanced IRF activity
# How it was run: as §1
# [3] = tested on: RAW-Dual (murine macrophage reporter line); test: viability score (confluency relative to resting cells, overnight) (fraction); higher = more viable, active = viable (0.7 or more)
# How it was run: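 In 384-well plates, RAW-Dual macrophages received compound at a final 10 μM overnight. Two confluency masks were then made with IncuCyte software from IncuCyte images of all imaged wells. The viability score is defined as confluency relative to resting cells. Passing the cutoff required both masks to lie above 70% of resting cells.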
# [4] = agonist: CpG ODN 1826 0.5 ug/mL
Structure (SMILES),"NF-kB reporter [1, 4]",NF-kB reporter ([1]; agonist: LPS 0.1 ug/mL),NF-kB reporter ([1]; agonist: MPLA […]),IRF reporter ([2]; agonist: 3'3'-cGAMP 10 ug/mL),IRF reporter ([2]; agonist: LPS 0.1 ug/mL),IRF reporter ([2]; agonist: MPLA […]),viability score [3]
COC(CNC(=O)c1cc2ccccc2[nH]1)c1ccc(Cl)s1 (configuration not stated),0.989 ± 0.23,1.06 ± 0.081,1.12 ± 0.11,0.917 ± 0.045,1.26 ± 0.14,1.48 ± 0.19,0.882 (active)
CCCc1nc2c(C)cc(-c3nc4ccccc4n3C)cc2n1Cc1ccc(-c2ccccc2C(=O)O)cc1,1.29 ± 0.18,1.16 ± 0.29,0.99 ± 0.073,0.997 ± 0.032,1.49 ± 0.28,1.06 ± 0.11,0.993 (active)
CCOc1ccc(CN(CCc2ccc3c(c2)OCO3)Cc2ccc3ccccc3c2)cc1,0.733 ± 0.083,0.954 ± 0.063,0.781 ± 0.053,0.197 ± 0.0058,1.54 ± 0.2,1.2 ± 0.16,0.989 (active)
CC1CCc2nnc(OCC3CCCN3C)cc2C1 (configuration not stated),0.837 ± 0.051,0.793 ± 0.11,0.99 ± 0.059,0.972 ± 0.061,1.19 ± 0.25,1.22 ± 0.48,0.996 (active)
CC(C)NCC(O)COc1cccc2[nH]ccc12 (configuration not stated) [Prestw-90],1.59 ± 0.38,0.968 ± 0.068,1.13 ± 0.13,1.01 ± 0.046,1.17 ± 0.13,1.17 ± 0.11,0.985 (active)
CC(=O)O.NCc1ccc(S(N)(=O)=O)cc1,1 ± 0.1,1.01 ± 0.052,0.992 ± 0.058,0.914 ± 0.065,0.96 ± 0.12,1.02 ± 0.092,1.01 (active)
CC(C)NCC(O)COCCOc1ccc(C(C)(C)C)cc1.Cl (configuration not stated),0.593 ± 0.039,1.06 ± 0.079,1.13 ± 0.079,0.569 ± 0.034,1.31 ± 0.14,1.57 ± 0.37,0.934 (active)
CCCCSc1nnc2c(n1)OC(c1cccc(O)c1)Nc1ccc(Br)cc1-2 (configuration not stated),0.765 ± 0.063,0.954 ± 0.073,0.996 ± 0.14,0.644 ± 0.031,0.931 ± 0.065,0.866 ± 0.075,1.02 (active)
CCOC(=O)C1=C(CC)NC2=C(C(=O)CCC2)C1c1ccccc1I (configuration not stated),0.996 ± 0.11,1.02 ± 0.13,0.982 ± 0.1,0.921 ± 0.032,1.27 ± 0.16,1.05 ± 0.19,0.975 (active)
Cc1ccc(-n2nnc3c(=O)n(CC(=O)N4CC(C)OC(C)C4)cnc32)cc1Cl (configuration not stated),1.12 ± 0.096,1.09 ± 0.089,0.885 ± 0.047,1.09 ± 0.057,1.14 ± 0.079,1.14 ± 0.34,0.976 (active)
O=C(CN1CCCCC1)NN=Cc1ccccc1OCc1ccccc1,0.948 ± 0.08,1.01 ± 0.1,0.927 ± 0.04,0.99 ± 0.1,1.02 ± 0.082,1.14 ± 0.18,0.995 (active)
NC(=O)CSc1nc2ccccc2[nH]1,1.1 ± 0.088,1.07 ± 0.081,0.998 ± 0.037,0.985 ± 0.16,1.09 ± 0.13,0.992 ± 0.16,0.997 (active)
O=C(CSc1nnc(COc2ccc(Cl)cc2)o1)N1CCCc2ccccc21,0.883 ± 0.044,1.12 ± 0.11,0.853 ± 0.086,0.885 ± 0.044,0.823 ± 0.05,0.866 ± 0.29,1.01 (active)
Cc1ccc(C2(O)C=CC(C)(C(Cl)(Cl)Cl)C=C2)cc1 (configuration not stated),0.687 ± 0.054,0.974 ± 0.063,1.02 ± 0.067,0.455 ± 0.093,0.989 ± 0.047,0.915 ± 0.14,1 (active)
Cc1ccc(-c2cc(-c3ccccc3)nc(NN=Cc3ccc(O)cc3)n2)cc1,0.952 ± 0.12,1.3 ± 0.14,1.7 ± 0.17,0.228 ± 0.026,0.942 ± 0.12,0.949 ± 0.12,0.923 (active)
C[C@@H](O)[C@H]1C(=O)N2C(C(=O)O)=C(SCCNC=N)C[C@H]12.O,0.988 ± 0.074,1.01 ± 0.049,0.981 ± 0.034,0.897 ± 0.086,1.04 ± 0.089,1.25 ± 0.14,0.999 (active)
Cc1sccc1-c1csc(Nc2cccnc2)n1.Cl,0.603 ± 0.028,0.918 ± 0.075,1.16 ± 0.21,0.6 ± 0.029,1.19 ± 0.23,1.62 ± 0.53,0.902 (active)
CCC(=O)Nc1ccc(N2CCOCC2)c(Cl)c1,1.11 ± 0.12,0.945 ± 0.087,1.03 ± 0.052,0.838 ± 0.095,0.982 ± 0.054,1.01 ± 0.11,0.996 (active)
Cc1ccc(S(=O)(=O)CCSc2cccc(C(=O)Nc3ccccc3)c2)cc1,0.992 ± 0.068,1.03 ± 0.087,0.909 ± 0.1,0.808 ± 0.03,1.26 ± 0.13,1.08 ± 0.098,1 (active)
CC(C)(CO)NC(=O)C(c1ccccc1)c1ccccc1,1.24 ± 0.14,0.961 ± 0.086,1 ± 0.041,0.937 ± 0.035,0.991 ± 0.051,0.896 ± 0.095,0.996 (active)
CCN1C(=O)C(=Cc2nc3ccccc3c(=O)n2-c2ccc(C)cc2)c2ccccc21,1.06 ± 0.085,1.08 ± 0.071,0.994 ± 0.077,0.89 ± 0.035,1.55 ± 0.28,1.11 ± 0.078,1.01 (active)
CCc1ccc(Cc2ccc3c(c2)[C@]2(OC3)O[C@H](CO)[C@@H](O)[C@H](O)[C@H]2O)cc1.O,1.04 ± 0.29,1.08 ± 0.054,1.07 ± 0.094,0.883 ± 0.033,1.04 ± 0.12,1.16 ± 0.26,0.987 (active)
OCCSCCc1ccncc1,1.03 ± 0.083,1.05 ± 0.086,1.01 ± 0.047,1.02 ± 0.23,0.995 ± 0.07,1.02 ± 0.17,1 (active)
O=C(Nc1ccc(-c2cn3ccsc3n2)cc1)NC1CCCCC1,2.23 ± 0.14,1.16 ± 0.12,1.59 ± 0.11,0.5 ± 0.032,0.923 ± 0.086,1.22 ± 0.18,0.826 (active)
CC(=O)N1CCN(c2ccc(OCC3COC(Cn4ccnc4)(c4ccc(Cl)cc4Cl)O3)cc2)CC1 (configuration not stated),0.669 ± 0.058,1.1 ± 0.085,1.08 ± 0.023,1.07 ± 0.059,1.14 ± 0.12,1.18 ± 0.11,0.92 (active)
Cc1cccc(NC(=O)C(=Cc2ccco2)NC(=O)c2ccccc2I)c1,1.06 ± 0.087,1.06 ± 0.081,1.01 ± 0.072,0.953 ± 0.076,1.15 ± 0.099,1.11 ± 0.15,1.01 (active)

# From the supplement of paper PMC10646978
